# Source: PMC4336329 (PLoS ONE, 2015)
# Hit rate of the full screen: of about 310,000 compounds, about 14,000 (4.5%) showed an effect of 50% or more. The effect is printed as a negative number. The full list was thinned out, with strong results kept by preference.
# Biological target: human ether-à-go-go-related gene (hERG) potassium channel (human, UniProt Q12809)
# Test: primary screen, population patch clamp on CHO cells stably expressing hERG; higher = less effect of the substance
# 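Further: peak tail current of the secondary pulse compared with the same well before compound.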
# human ether-à-go-go-related gene (hERG) potassium channel, sequence (Q12809 whole entry, looked up): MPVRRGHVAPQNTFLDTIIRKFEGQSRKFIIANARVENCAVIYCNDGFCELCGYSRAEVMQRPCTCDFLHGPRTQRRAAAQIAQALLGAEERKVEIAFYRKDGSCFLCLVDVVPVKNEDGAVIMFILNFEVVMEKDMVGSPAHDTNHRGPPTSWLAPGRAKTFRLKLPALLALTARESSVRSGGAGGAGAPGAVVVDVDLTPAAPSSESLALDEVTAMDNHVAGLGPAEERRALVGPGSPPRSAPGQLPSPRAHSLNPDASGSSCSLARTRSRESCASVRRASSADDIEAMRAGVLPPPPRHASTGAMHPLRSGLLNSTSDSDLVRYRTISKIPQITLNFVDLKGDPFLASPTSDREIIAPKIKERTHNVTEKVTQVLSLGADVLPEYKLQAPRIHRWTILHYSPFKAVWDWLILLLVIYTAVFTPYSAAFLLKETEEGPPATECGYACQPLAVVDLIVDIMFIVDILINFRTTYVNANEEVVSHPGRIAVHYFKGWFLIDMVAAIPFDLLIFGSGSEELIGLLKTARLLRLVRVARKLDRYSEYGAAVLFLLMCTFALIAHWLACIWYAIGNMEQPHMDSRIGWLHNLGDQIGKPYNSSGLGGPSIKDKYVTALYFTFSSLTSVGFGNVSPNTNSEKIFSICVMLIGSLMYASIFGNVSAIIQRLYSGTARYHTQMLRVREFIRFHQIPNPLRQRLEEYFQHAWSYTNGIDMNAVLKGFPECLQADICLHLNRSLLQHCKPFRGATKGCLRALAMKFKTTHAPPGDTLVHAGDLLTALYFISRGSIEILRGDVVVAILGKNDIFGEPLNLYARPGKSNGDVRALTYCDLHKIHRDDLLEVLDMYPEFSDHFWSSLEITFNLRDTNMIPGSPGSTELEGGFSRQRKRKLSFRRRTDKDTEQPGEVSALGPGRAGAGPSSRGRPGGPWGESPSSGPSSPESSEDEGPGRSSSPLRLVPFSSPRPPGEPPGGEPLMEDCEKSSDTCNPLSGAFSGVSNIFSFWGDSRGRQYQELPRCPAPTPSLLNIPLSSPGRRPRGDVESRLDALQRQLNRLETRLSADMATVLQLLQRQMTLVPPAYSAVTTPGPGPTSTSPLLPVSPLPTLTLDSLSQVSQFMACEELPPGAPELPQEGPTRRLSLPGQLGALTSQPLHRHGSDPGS
row,Structure (SMILES),"hERG current change (%, negative = inhibition) at 10uM"
1,CC(=O)N1CCN(CC(O)COc2ccc(Br)cc2)CC1.O=C(O)C(=O)O (stereo not shown),-10.7%
2,Cn1c(CCN2CCOCC2)nc2cc(NS(=O)(=O)c3ccccc3)ccc21,-1.84%
3,O=S(=O)(Nc1nnc(-c2ccccc2)s1)c1ccc(Cl)cc1,0.769%
4,O=C(CSC(=S)N1CCCC1)c1ccccc1,4.99%
5,O=C(Cn1ncc2c3ccccc3n(Cc3ccccc3F)c2c1=O)NCCN1CCOCC1,-55.2%
6,COc1ccc(CCNC(=O)Cn2cnc3c(cnn3-c3ccccc3Cl)c2=O)cc1OC,-1.24%
7,CCn1c(SCc2cc(=O)[nH]c3ccccc23)nnc1C1CC1,8.48%
8,C/C(=N\NC(=O)CC(C)C)c1ccc(Cl)c(Cl)c1,30.7%
9,COCCNc1nnnc2c1sc1nc(N3CCOCC3)c3c(c12)CC(C)(C)OC3,-7.85%
10,COc1cc(CN2CCN(C(=O)Cc3ccccc3)CC2)cc(OC)c1OC.O=C(O)C(=O)O,-0.522%
11,CC(=O)N1N=C2C3CCN(CC3)C2C1c1ccc(Br)cc1 (stereo not shown),4.62%
12,CCOC(=O)c1cc2c(=O)n3ccccc3nc2n(Cc2ccco2)c1=NC(=O)c1ccccc1OCC,-50%
13,COc1ccc(N2CCN(CC(=O)Nc3cc(C)on3)CC2)cc1.O=C(O)C(=O)O,0.616%
14,CC(C)n1cc([C@@H]2C[C@H]3CN(Cc4cccc(Cl)c4)C(=O)[C@]34CCCN24)cn1,-33.7%
15,CCN(CC(=O)Nc1ccc2c(c1)OCCO2)CC(=O)Nc1ccc2c(c1)OCO2,28%
16,O=C(NCC1CC1)c1cc(-c2ccccc2)nn1CC1CC(c2cccc([N+](=O)[O-])c2)=NO1 (stereo not shown),-60.8%
17,O=C(CCN1C(=O)S/C(=C\c2ccccc2)C1=O)NCCCn1ccnc1,-38.4%
18,CC(C)CC(=O)Nc1nc2c(c(=O)[nH]1)CCCC2,17.9%
19,Cc1ccccc1NCN1C(=O)C2C3C=CC(C3)C2C1=O (stereo not shown),6.34%
20,COc1ccccc1N(Cc1ccccc1)S(=O)(=O)c1cccc(C(=O)NC2CC(C)(C)NC(C)(C)C2)c1,-73.4%
21,c1ccc(Nc2nc(NCCN3CCOCC3)nc(Nc3ccccc3)n2)cc1,-15.2%

row,Structure (SMILES),"hERG current change (%, negative = inhibition) at 10uM"
1,COc1ccc(C2CC(=O)C(C=NCCN3CCN(C(=S)Nc4ccccc4)CC3)=C(O)C2)cc1 (stereo not shown),-32.8%
2,O=C(Nc1cc(Cl)cc(Cl)c1)C1CCC(=O)N1Cc1ccccc1Cl (stereo not shown),8.65%
3,Cc1cc(=O)n(C)c(=O)n1CCCCCN1CCCC1.O=C(O)C(=O)O,5.16%
4,Cc1ccccc1NC(=O)Cc1nc(-c2c[nH]c(C(=O)N3CCCC3)c2)cs1,4.63%
5,CCOC(CNc1cc(C)nc2c(-c3ccccc3OC)c(C)nn12)OCC,8.64%
6,COc1cccc(NC(=O)CSc2nnc(-c3ccoc3C)n2-c2ccccc2)c1,-85.7%
7,CSCC[C@H](NC(=O)Nc1ccc(S(N)(=O)=O)cc1)C(=O)O,9.48%
8,O=C(NN1CC(=O)N(c2cc(Cl)cc(Cl)c2)CC1=O)c1sccc1Cl,-0.682%
9,COC(=O)c1cc2sccc2n1CC(=O)Nc1ccc(OC)c(OC)c1OC,-1.08%
10,O=C(CN1CCCC1)Nc1ccc(NC(=O)Nc2ccccc2)cc1,6.42%
11,COCCn1c(SCC(=O)Nc2ccc(N3CCOCC3)cc2)nc2ccccc21,-4.58%
12,O=C(COC(=O)/C=C/c1ccc([N+](=O)[O-])cc1)NCc1ccccc1,2.07%
13,Cc1nn(Cc2ccc(Cl)cc2)c(C)c1NC(=O)Cn1nc([N+](=O)[O-])c(Cl)c1C,2.42%
14,O=[N+]([O-])c1cc(Cl)c(O)c(-[n+]2c(-c3ccccc3)cc(-c3ccccc3)cc2-c2ccccc2)c1.[O-][Cl+3]([O-])([O-])[O-],-38.7%
15,CCOc1ccc(C(C)NC(=O)c2ccc3c(c2)NC(=O)C(C)S3)cc1OCC (stereo not shown),1.73%
16,COc1cccc(-c2cnc(NCc3cc(Cl)ccc3O)n2C)c1.O=C(O)C(=O)O,-24.1%
17,COC(=O)c1sccc1NC(=O)Nc1ccccc1F,13.4%
18,CCN(CC)c1cc(C)c2cc(NC(=O)c3ccccc3F)ccc2n1,-81.3%
19,COc1ccc(-c2[nH]ncc2CN(CCO)Cc2cccs2)c(F)c1,4.65%
20,Cl.O=C(NCCCn1ccnc1)c1ccc(S(=O)(=O)N2CCCCCC2)cc1,-7.07%
21,COc1ccc(C(=O)c2coc3ccc(O)c(CN4CCCC4)c23)cc1,-73.4%

row,Structure (SMILES),"hERG current change (%, negative = inhibition) at 10uM"
1,CC(C)N(CCNC(=O)c1ccc(CS(=O)(=O)c2c(Cl)cccc2Cl)o1)Cc1ccccc1,-70.6%
2,O=C(NCc1ccc(F)cc1)C1CC(=O)N(Cc2ccco2)C1 (stereo not shown),-17%
3,OCCC1CN(Cc2cccn2-c2nccs2)CCN1Cc1ccc(F)c(F)c1 (stereo not shown),-80.7%
4,NC(=S)N/N=C/c1c[nH]c2ccc(OCc3ccccc3)cc12,6.65%
5,O=C(Nc1ccc(-c2nnc(-c3ccccc3)o2)cc1)C1CCCO1 (stereo not shown),-13.3%
6,Cc1cccc(C)c1NC(=O)c1ccc(-n2cnnn2)cc1,-44.2%
7,COCCN(C(=O)COC(=O)c1ccccc1Nc1ccccc1)c1c(N)n(Cc2ccccc2)c(=O)[nH]c1=O,-44.9%
8,CC(C)(C)c1ccc(C(=O)Nc2cccc3c(=O)[nH][nH]c(=O)c23)cc1,-9.65%
9,COc1ccc(C(=O)NCCc2nnc3ccc(SCC(=O)Nc4cc(C)on4)nn23)cc1,4.8%
10,CC(=O)Nc1cccc(-c2nc3ccccc3s2)c1,-13.4%
11,CS(=O)(=O)c1ccc(Cl)c(NC(=O)c2cccc(-n3cnnn3)c2)c1,-65.6%
12,O=C(CCNS(=O)(=O)c1ccccc1C(F)(F)F)NCCCSc1ccccc1,-18.1%
13,O=C(c1[nH]ncc1-c1cccc(Br)c1)C1CO1 (stereo not shown),3.39%
14,CCN(CC)C(=O)c1ccc2c(=O)n(CCOC)c(=S)[nH]c2c1,-7.02%
15,COc1cc2c(cc1OC)C(COc1ccccc1OC)N(C(=O)c1ccco1)CC2 (stereo not shown),-15.6%
16,CCOC(=O)N1CCC(N2Cc3cccc(C(=O)Nc4c(C)cccc4CC)c3C2=O)CC1,-77.1%
17,COc1cccc(NC(=O)c2ccc[n+](C)c2)c1.[I-],18.2%
18,C=CCn1c(SCC(=O)Nc2c(C)n(C)n(-c3ccccc3)c2=O)nc2sc(C)c(-c3ccccc3)c2c1=O,-54%
19,COc1ccccc1OCC(=O)NCCSCc1ccccc1Cl,-22.6%
